The AC50 is the concentration at which the activity in the assay is half-maximal.

Several values for one entry are separate records, joined by “and”; a condition that tells them apart may be missing. Equal entries are not always repeated. Records with an inconclusive call do not appear. Activity calls are given as the source filed them. Rule for the calls, unless noted: active = hit-call score of the fitted dose curve at least 0.9, where 1 is the maximum; inconclusive = response in the unintended direction; inactive = score below 0.9.

Assay [1] is described as follows: TOX21_p53_BLA_p2_viability: Viability Assessment in the Tox21 HCT-116 p53 Agonism Beta-lactamase Assay, Phase 2 (AID 2283591).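 Note: actives lower the ATP signal meaning cytotoxicity.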 Put shortly: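 Cytotoxicity readout: CellTiter-Glo ATP luminescence, 30 min at room temperature, after the beta-lactamase read. Cells were HCT116 exposed 16 h at 37C to compounds pin-transferred at 217-fold dilution from DMSO stocks.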
Assay [2] has as its target Cellular tumor antigen p53 (Homo sapiens) (UniProt P04637). Description: TOX21_p53_BLA_p2_ratio: Tox21 HCT-116 p53 Agonism Beta-lactamase Assay, Ratio, Phase 2 (AID 2283592). Put shortly:
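An inducible beta-lactamase reporter in HCT116 cells signals p53 pathway activation. After 16 h chemical exposure at 37C, cells load CCF4-AM substrate for 2 h at room temperature; activity is the cleaved/uncleaved emission ratio relative to DMSO.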

Assay [3] in a line: TOX21_p53_BLA_p3_viability: Viability Assessment in the Tox21 HCT-116 p53 Agonism Beta-lactamase Assay, Phase 3 (AID 2283593).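 Note: cells exposed to compound for 16 h before reading.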 Put shortly:
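Cellular ATP was quantified by CellTiter-Glo luminescence, read after 30 min at room temperature. Beforehand, HCT116 cells (4000/well) received compound 5 h post-seeding, 217-fold diluted from DMSO, then incubated 16 h at 37C.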

Assay [4] concerns the target Cellular tumor antigen p53 (Homo sapiens) (UniProt P04637). Description: TOX21_p53_BLA_p3_ratio: Tox21 HCT-116 p53 Agonism Beta-lactamase Assay, Ratio, Phase 3 (AID 2283596). Put shortly: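 HCT116 p53-bla cells (4000/well) given compound in DMSO (217-fold dilution) after 5 h, incubated 16 h at 37C. CCF4-AM substrate 2 h at room temperature; 460/530 nm emission ratio, gain fitted against DMSO.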

Assay [5] can be described thus: TOX21_p53_BLA_p4_viability: Viability Assessment in the Tox21 HCT-116 p53 Agonism Beta-lactamase Assay, Phase 4 (AID 2283597).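 Note: hits lower the luminescence signal meaning cytotoxicity.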 A digest of the protocol: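 Compound exposure of HCT116 cells lasts 16 h at 37C, 5% CO2, with DMSO stocks diluted 217-fold. Cellular ATP is then quantified by CellTiter-Glo luminescence after 30 min at room temperature.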
In assay [6] the target is Cellular tumor antigen p53 (Homo sapiens) (UniProt P04637). Description: TOX21_p53_BLA_p5_ratio: Tox21 HCT-116 p53 Agonism Beta-lactamase Assay, Ratio, Phase 5 (AID 2283599). A digest of the protocol:
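Beta-lactamase reporter ratio (blue 460 nm over green 530 nm, 405 nm excitation) after 2 h CCF4-AM loading, in HCT-116 cells exposed 16 h at 37 C to compounds pinned at 217-fold dilution. Increases relative to DMSO baseline scored.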

The nature of assay [7]: TOX21_p53_BLA_p5_viability: Viability Assessment in the Tox21 HCT-116 p53 Agonism Beta-lactamase Assay, Phase 5 (AID 2283600). Put shortly:
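Counter-readout for cytotoxicity: ATP-dependent luminescence from CellTiter-Glo, read in the beta-lactamase wells after 30 min at RT, following a 16 h compound exposure at 37C.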

The target of assay [8] is Cellular tumor antigen p53 (Homo sapiens) (UniProt P04637). Description: TOX21_p53_BLA_p4_ratio: Tox21 HCT-116 p53 Agonism Beta-lactamase Assay, Ratio, Phase 4 (AID 2283601). Put shortly:
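Signal is the blue/green (460nm/530nm) ratio of cleaved versus uncleaved CCF4-AM substrate, read after 2 h substrate loading. Cells were HCT116 carrying the p53-responsive beta-lactamase reporter, dosed 16 h at 37C, 5% CO2; CellTiter-Glo measured in parallel.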

Assay [9] has as its target Thyroid hormone receptor alpha (Rattus norvegicus) + Thyroid hormone receptor beta (Rattus norvegicus) (UniProt P18113+P63059). Description: TOX21_TR_LUC_GH3_Antagonist_Followup: Tox21 GH3 Thyroid Hormone Receptor Antagonism Luciferase Follow-Up Assay (AID 2283942). Put shortly: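 Confirmatory qHTS, antagonist mode: T3 (1.0 nM final) + test cpd, 15 conc, 92 uM–5nM final, GH3 rat pituitary line, 24 h, 37C. Luc reporter, RLU vs DMSO.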

A further assay concerns the target THRA (gene 7067) (UniProt P10827). Description: TOX21_TRA_COA_Antagonist_Followup_ratio: Tox21 Thyroid Hormone Receptor alpha Antagonism through Coactivator Recruitment Follow-Up Assay, Ratio (AID 2283953). Put shortly:
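This follow-up to the GH3 luciferase screen checks specificity in a cell-free format. It measures SRC-2 coactivator peptide binding to TRα LBD by TR-FRET and scores loss of ratio signal relative to DMSO.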

Assay [10] deals with THRB (gene 7068) (UniProt P10828). Description: TOX21_TRB_BLA_Antagonist_Followup_ratio: Tox21 Thyroid Hormone Receptor beta Antagonism Beta-lactamase (BLA) Follow-Up Assay, Ratio (AID 2283958). Put shortly: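 In this antagonist-mode follow-up, a stably integrated GAL4-TRβ LBD fusion drives a UAS-beta-lactamase reporter in HEK293T cells. Loss of ratio signal relative to DMSO after 18 h treatment indicates activity; parallel CellTiter-Glo flags cytotoxicity.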
THRB (gene 7068), sequence (P10828 whole entry, looked up, the tested form may be a part): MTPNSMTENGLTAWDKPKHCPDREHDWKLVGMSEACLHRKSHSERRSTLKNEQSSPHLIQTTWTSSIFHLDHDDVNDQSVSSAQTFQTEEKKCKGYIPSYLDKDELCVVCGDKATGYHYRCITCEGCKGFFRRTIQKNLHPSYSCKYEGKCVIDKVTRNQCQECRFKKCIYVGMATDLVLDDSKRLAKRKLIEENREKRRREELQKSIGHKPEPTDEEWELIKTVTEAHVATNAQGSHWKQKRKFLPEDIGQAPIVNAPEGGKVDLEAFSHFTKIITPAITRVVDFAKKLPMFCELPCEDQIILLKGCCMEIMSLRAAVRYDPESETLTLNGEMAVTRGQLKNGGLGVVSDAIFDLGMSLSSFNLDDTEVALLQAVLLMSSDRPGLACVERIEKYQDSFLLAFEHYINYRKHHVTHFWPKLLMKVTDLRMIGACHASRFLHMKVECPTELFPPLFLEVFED

Assay [11] is described as follows: TOX21_TRB_BLA_Antagonist_Followup_viability: Viability Assessment in the Tox21 Thyroid Hormone Receptor beta Antagonism Beta-lactamase (BLA) Follow-Up Assay (AID 2283961). A digest of the protocol: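 Cytotoxicity is measured in parallel with the antagonist-mode TRβ beta-lactamase screen, using ATP-coupled luciferase luminescence. Engineered HEK293T cells are treated for 18 h with 11-point compound series in triplicate.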

Assay [12] addresses THRB (gene 7068) (UniProt P10828). Description: TOX21_TRB_COA_Antagonist_Followup_ratio: Tox21 Thyroid Hormone Receptor beta Antagonism through Coactivator Recruitment Follow-Up Assay, Ratio (AID 2283967). A digest of the protocol:
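Test compound was incubated with 5.0 nM GST-TRβ LBD in 0.10% BSA. Then 200 nM fluorescein-SRC-2 peptide and 2 nM terbium anti-GST antibody were added. TR-FRET (520:495 nm) was measured and normalized to DMSO and T3 controls.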

The target in assay [13] is Retinoic acid receptor RXR-alpha (Homo sapiens) (UniProt P19793). Description: TOX21_TR_RXR_BLA_Antagonist_Followup_ratio: Tox21 Thyroid Hormone Receptor beta Retinoid X Receptor alpha (RXRa) Antagonism Beta-lactamase (BLA) Follow-Up Assay, Ratio (AID 2283972). Put shortly: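 Antagonist mode used GAL4 UAS-driven beta-lactamase in HEK293T cells expressing RXRa, treated for 16 h with compound concentration series. Activity was taken from the blue/green (460:530 nm) ratio of cleaved to uncleaved substrate.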
Retinoic acid receptor RXR-alpha (Homo sapiens), sequence (P19793 whole entry, looked up, the tested form may be a part): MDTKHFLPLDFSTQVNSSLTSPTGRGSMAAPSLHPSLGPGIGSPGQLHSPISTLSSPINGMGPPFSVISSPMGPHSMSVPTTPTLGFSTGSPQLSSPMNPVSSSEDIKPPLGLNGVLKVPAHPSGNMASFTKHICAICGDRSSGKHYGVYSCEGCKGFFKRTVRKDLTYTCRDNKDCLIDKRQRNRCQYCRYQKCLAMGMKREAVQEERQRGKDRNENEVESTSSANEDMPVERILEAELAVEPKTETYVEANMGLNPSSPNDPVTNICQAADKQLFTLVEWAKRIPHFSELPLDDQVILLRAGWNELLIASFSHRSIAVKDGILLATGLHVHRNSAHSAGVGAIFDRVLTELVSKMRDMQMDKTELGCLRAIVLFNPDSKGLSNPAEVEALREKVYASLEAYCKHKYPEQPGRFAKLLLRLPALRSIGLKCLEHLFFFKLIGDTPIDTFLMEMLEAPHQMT

Assay [14] concerns the target PGR (gene 5241) (UniProt P06401). Description: TOX21_PR_BLA_Followup_Agonist_ratio: Tox21 HEK293 Progesterone Receptor (PR) Agonism Beta-lactamase Follow-Up Assay, Ratio (AID 2283933). A digest of the protocol:
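Agonist-mode follow-up in HEK293T cells carrying a UAS-driven beta-lactamase reporter, grown in 2% charcoal-stripped serum. Compounds act for 16 hr; activity is the ch2/ch1 cleavage ratio, with same-well CellTiter-Glo viability run in parallel.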

Assay [15] has the same target. Description: TOX21_PR_BLA_Followup_Antagonist_ratio: Tox21 HEK293 Progesterone Receptor (PR) Antagonism Beta-lactamase Follow-Up Assay, Ratio (AID 2283934).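 Note: PR-UAS-bla HEK293T cells stimulated with 1 nM R5020 agonist for 16 hr.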 A digest of the protocol:
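Antagonist mode used 1 nM R5020 (final) as agonist on a beta-lactamase reporter line in HEK293T cells. Activity was taken from the substrate cleavage ratio after 16 hr exposure.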

A short description of assay [16]: TOX21_PR_BLA_Followup_Agonist_viability: Viability Assessment in the Tox21 HEK293 Progesterone Receptor (PR) Agonism Beta-lactamase Follow-Up Assay (AID 2283935).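 Note: signal loss means lower viability so actives are cytotoxic.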 A digest of the protocol: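 Multiplexed viability counter-screen: ATP-coupled luciferase signal measured after 30 min at room temperature, following 16 hr compound treatment of PR-UAS-bla HEK293T cells grown in charcoal-stripped serum.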

Assay [17] in a line: TOX21_PR_BLA_Followup_Antagonist_viability: Viability Assessment in the Tox21 HEK293 Progesterone Receptor (PR) Antagonism Beta-lactamase Follow-Up Assay (AID 2283936).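 Note: hits lower the luminescence signal meaning cytotoxicity.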 A digest of the protocol: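 PR-UAS-bla HEK293T cells (3,000/well, 2% charcoal-stripped FBS) given compound plus R5020 agonist, 16 h at 37C. CellTiter-Glo added after bla read, 30 min at room temperature; luminescence loss indicates cytotoxicity.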

In assay [18] the target is PGR (gene 5241) (UniProt P06401). Description: TOX21_PR_LUC_Followup_Agonist: Tox21 HEK293 Progesterone Receptor (PR) Agonism Luciferase Follow-Up Assay (AID 2283937; active = hit-call score of the fitted dose curve at least 0.9, where 1 is the maximum; inactive = score below 0.9). Put shortly:
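Agonist mode: reporter cells carrying PR-A and luciferase are treated 16 h with test compounds at 37C. Luciferase induction is measured by luminescence and fitted upward against DMSO.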

Assay [19] is described as follows: TOX21_PR_LUC_Followup_Antagonist_viability: Viability Assessment in the Tox21 HEK293 Progesterone Receptor (PR) Antagonism Luciferase Follow-Up Assay (AID 2283940). Put shortly: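 Cellular ATP, measured with luciferase-coupled CellTiter-Glo, served as the viability endpoint after HEK293-PR-A-luc cells were exposed to test compounds for 16 h at 37C.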
Assay [20] in a line: TOX21_PR_LUC_Followup_Agonist_viability: Viability Assessment in the Tox21 HEK293 Progesterone Receptor (PR) Agonism Luciferase Follow-Up Assay (AID 2283941).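 Note: loss of signal means cytotoxicity so actives lower viability.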 Put shortly:
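Luminescent ATP quantitation (CellTiter-Glo) serves as the read-out; a drop flags cytotoxic compounds. Cells are HEK293-PR-A-luc grown in 10% charcoal-stripped FBS, plated 3,000/well, and exposed to compound for 16 h.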

PGR (gene 5241), sequence (P06401 whole entry, looked up): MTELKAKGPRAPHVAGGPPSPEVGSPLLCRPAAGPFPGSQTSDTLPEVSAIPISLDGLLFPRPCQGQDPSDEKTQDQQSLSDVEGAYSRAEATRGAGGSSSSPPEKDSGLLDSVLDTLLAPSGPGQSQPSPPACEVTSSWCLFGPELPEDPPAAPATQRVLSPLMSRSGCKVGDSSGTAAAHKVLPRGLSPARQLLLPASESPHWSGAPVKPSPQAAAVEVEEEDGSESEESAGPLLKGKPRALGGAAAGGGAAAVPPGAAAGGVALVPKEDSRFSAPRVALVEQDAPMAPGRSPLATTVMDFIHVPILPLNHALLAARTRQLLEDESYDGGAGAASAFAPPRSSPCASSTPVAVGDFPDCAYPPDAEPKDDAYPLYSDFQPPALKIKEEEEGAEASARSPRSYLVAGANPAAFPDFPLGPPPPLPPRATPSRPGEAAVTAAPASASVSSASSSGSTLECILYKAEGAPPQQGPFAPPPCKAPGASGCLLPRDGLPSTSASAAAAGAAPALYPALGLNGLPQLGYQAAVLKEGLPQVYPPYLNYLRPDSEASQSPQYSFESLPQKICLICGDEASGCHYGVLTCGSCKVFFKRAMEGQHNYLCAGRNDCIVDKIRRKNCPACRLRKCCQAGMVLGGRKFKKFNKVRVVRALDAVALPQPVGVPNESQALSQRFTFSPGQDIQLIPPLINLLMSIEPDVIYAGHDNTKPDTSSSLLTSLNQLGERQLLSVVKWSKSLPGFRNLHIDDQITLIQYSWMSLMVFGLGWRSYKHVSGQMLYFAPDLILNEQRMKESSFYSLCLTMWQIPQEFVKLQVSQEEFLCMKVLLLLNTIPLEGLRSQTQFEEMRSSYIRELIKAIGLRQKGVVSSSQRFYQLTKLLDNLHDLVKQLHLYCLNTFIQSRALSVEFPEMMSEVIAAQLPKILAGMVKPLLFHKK
Cellular tumor antigen p53 (Homo sapiens), sequence (P04637 whole entry, looked up): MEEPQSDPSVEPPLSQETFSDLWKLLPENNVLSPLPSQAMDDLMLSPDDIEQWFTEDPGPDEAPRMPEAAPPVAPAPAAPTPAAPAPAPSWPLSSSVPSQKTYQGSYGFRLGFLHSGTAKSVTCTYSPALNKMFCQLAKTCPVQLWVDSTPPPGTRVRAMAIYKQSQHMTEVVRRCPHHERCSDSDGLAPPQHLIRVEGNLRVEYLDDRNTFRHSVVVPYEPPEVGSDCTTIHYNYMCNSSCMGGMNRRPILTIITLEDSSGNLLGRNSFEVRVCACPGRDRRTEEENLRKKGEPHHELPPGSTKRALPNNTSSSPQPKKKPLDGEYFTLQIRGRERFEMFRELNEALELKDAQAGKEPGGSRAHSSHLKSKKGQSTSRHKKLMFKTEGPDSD
THRA (gene 7067), sequence (P10827 whole entry, looked up, the tested form may be a part): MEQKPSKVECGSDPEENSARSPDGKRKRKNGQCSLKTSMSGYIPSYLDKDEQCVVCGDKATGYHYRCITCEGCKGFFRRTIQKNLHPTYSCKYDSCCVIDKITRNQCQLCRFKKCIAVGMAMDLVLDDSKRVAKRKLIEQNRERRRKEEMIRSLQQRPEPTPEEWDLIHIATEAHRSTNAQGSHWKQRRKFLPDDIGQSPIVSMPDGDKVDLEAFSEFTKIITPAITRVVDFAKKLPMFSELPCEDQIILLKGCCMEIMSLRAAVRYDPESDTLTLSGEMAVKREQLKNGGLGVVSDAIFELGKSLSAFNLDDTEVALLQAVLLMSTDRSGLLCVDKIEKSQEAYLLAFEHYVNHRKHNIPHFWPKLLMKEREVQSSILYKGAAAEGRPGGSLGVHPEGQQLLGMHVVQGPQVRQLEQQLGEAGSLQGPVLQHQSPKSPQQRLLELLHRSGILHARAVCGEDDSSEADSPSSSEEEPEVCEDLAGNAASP

On to `CC(=O)[O][Sn]([c]1ccccc1)([c]1ccccc1)[c]1ccccc1`, for which the AC50 in [1] was 2.52 µM (active); in assay [2] it was 6.42 µM (active); in assay [3], 2.87 µM (active); in assay [4], 17.7 µM (active); in [5] it was 2.42 µM (active); in assay [6], 18.4 µM (active). In addition, the AC50 in [7] was 11.2 µM (active); in assay [8] it was 8.98 µM (active).

On to `CN[C@@]1(c2ccccc2Cl)CCCCC1=O`, for which the result in assay [1], in assay [2], in [3], in assay [4], in [5] and in [6] was inactive. Moreover, the compound was classed as inactive in assay [7] and in assay [8].

With `Oc1ccc2[nH]cc(CCCCN3CC=C(c4ccccc4)CC3)c2c1`, the outcome in assay [1], in assay [2], in assay [3], in assay [4], in assay [5] and in assay [6] was inactive. The compound was classed as inactive in assay [7] and in assay [8].

As to `CC[n+]1c(-c2ccccc2)c2cc(N)ccc2c2ccc(N)cc21`, the result in assay [1], in assay [3], in [5] and in [7] was inactive. In addition, the AC50 in assay [2] was 1.43 µM (active) and 9.38 µM (active) and 2.95 µM (active); in assay [4], 3.51 µM (active) and 14.1 µM (active) and 6.74 µM (active); in assay [6], 2.77 µM (active) and 8.85 µM (active) and 4.7 µM (active); in assay [8], 1.93 µM (active) and 9.2 µM (active) and 3.86 µM (active).

Turning to `CC(C)CON=O`, the call in assay [1], in [2], in assay [3], in assay [4], in assay [5] and in assay [6] was inactive. Also, the result in assay [7] and in assay [8] was inactive.

Take `CCCCCCC[CH2][Sn]([Cl])([Cl])[CH2]CCCCCCC`: the AC50 in assay [1] is 66.6 µM (active); in [2], 67 µM (active); in assay [3], 57.1 µM (active); in assay [4] it was 21.2 µM (active); in assay [5], 36.5 µM (active). Besides, the result in [6], in assay [7] and in assay [8] was inactive.

For `CCN(CC)CCO[C@H]1CC[C@@]2(C)C(=CC[C@@H]3[C@@H]2CC[C@]2(C)C(=O)CC[C@@H]32)C1`, the compound was classed as inactive in [1], in assay [2], in assay [3], in assay [4], in [5] and in [6]. Also, the call (in assay [7]; in assay [8]; in [9]; in the assay with THRA (gene 7067); with THRB (gene 7068) [10]; in [11]) was inactive. In addition, the result (with THRB (gene 7068) [12]; in [13]) was inactive.

In the case of `O=c1ccc2cc(O[C@@H]3O[C@H](CO)[C@@H](O)[C@H](O)[C@H]3O)c(O)cc2o1`, the compound was called inactive in assay [1], in assay [3], in assay [5] and in [7]. The AC50 in assay [2] is 10.3 µM (active); in assay [4], 12 µM (active); in assay [6], 10.3 µM (active); in assay [8], 10.9 µM (active).

Consider `CCOP(=S)(OCC)Oc1cc(Cl)c(Br)cc1Cl`, for which the outcome in assay [1], in assay [2], in [3], in assay [4], in assay [6] and in assay [7] was inactive. In addition, the outcome (in [8]; with PGR (gene 5241) [14]; in assay [16]; in assay [17]; in the assay with PGR (gene 5241) [18]; in assay [19]) was inactive. The compound was classed as inactive in assay [20]. Moreover, the AC50 in [5] is 72.9 µM (active); with PGR (gene 5241) [15], 6.49 µM (active).

The values are drawn from PubChem BioAssay (EPA / NIEHS).
